# A selection: hits, their analogues and other compounds. The true share with any hit is near 0.28%.
# hcGAS lum: inhibitors of human cGAS. Q8N884. recombinant h-cGAS, ATP depletion, Kinase-Glo luminescence. inhibition, % at 12.5 µM. hit rate 0.081% among 290,000;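 note: 0% = vehicle reaction and 100% = reaction without DNA for no activity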
# NPYLR7 ag: mosquito NPYLR7 agonism | HEK293T NPYLR7/Galpha15, GCaMP6s calcium fluorescence | activation, % at 10 µM | hit rate 0.15% among 270,000; in the data active = activation above about 40%;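 note: 0% = vehicle and 100% = reference agonist at the receptor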
# mcGAS lum: inhibitors of mouse cGAS. Q8C6L5. recombinant cGAS, Kinase-Glo ATP depletion luminescence. inhibition, % at 12.5 µM. hit rate 0.15% among 160,000. AID 1259399;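 note: 0% = negative control wells and 100% = reference inhibitor with no enzyme activity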
# Target sequence (Q8C6L5 whole entry, looked up): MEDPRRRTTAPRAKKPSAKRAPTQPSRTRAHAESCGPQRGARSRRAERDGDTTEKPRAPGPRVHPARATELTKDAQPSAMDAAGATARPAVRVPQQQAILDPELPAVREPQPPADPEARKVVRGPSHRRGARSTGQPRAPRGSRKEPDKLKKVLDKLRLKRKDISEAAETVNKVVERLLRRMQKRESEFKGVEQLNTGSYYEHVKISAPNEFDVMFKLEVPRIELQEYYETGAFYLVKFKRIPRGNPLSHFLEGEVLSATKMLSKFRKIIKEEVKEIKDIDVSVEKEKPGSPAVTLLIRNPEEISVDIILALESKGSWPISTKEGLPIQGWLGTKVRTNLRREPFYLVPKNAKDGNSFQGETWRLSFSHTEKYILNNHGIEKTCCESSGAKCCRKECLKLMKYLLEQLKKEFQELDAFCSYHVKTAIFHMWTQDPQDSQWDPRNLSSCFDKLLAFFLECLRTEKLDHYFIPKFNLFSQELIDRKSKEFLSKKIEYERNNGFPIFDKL
# * = called active by the depositor; . = not tested or not shown; ! = not confirmed by another sample. Cut-off read from the data, not from the text of the source, unless noted: active = inhibition above about 40%; inactive = the rest.
SMILES,hcGAS lum,NPYLR7 ag,mcGAS lum
O=[N+]([O-])c1cc([N+](=O)[O-])c2oc(-c3ccccc3)c(Br)c2c1O,82*,-9,91*
O=[N+]([O-])c1ccc2nc(-c3nc4ccc([N+](=O)[O-])cc4[nH]3)[nH]c2c1,-7,4,.
O=C(c1cnccn1)N1CCc2[nH]c3c(Cl)cc(Cl)cc3c2C1,18,3,22
CC(C)N1CCc2c(sc(NC(=O)c3ccc([N+](=O)[O-])o3)c2-c2nc3ccccc3s2)C1,-3,-3,-6
COCc1cc(C)nc(OCC(=O)N/N=C\c2cc(Br)c(O)c(Br)c2)c1C#N,0,1,0
Cc1ccc(C(=O)CSc2nccn(-c3ccc(C)c(C)c3)c2=O)cc1,4,-9,4
CC=CC=CC(=O)Nc1cc(OC)c(Cl)cc1OC,-4,3,.
COc1ccc(OCC(=O)NCc2cc(-c3ccc4c(c3)OCO4)on2)cc1,-12,3,-8
COCCN(Cc1ccc(C(C)(C)C)cc1)Cc1cccn1Cc1cccc(C)c1,1,17,-3
CC(C)(C)/[N+]([O-])=C/c1ccc(S(=O)(=O)O)cc1S(=O)(=O)O,-3,-10,.
CCOCCCN(CC(=O)N(Cc1cccn1Cc1ccccc1)C1CCCCC1)C(=O)c1cccc(F)c1,-3,-2,-6
O=C(O)CN1C(=O)/C(=C\c2ccc(O)c(O)c2)SC1=S,-2,13,5
O=C(C1CCCOC1)N1CCSCC1c1ccccc1 (stereo not drawn),-8,2,.
COc1cccc(CNC2CC2)c1OCc1nc(CO)cs1,-2,46*,.
CNC(=O)NC(=O)CCN1CC(c2ccccc2Cl)c2c([nH]c3ccccc23)C1C (stereo not drawn),1,41*,.
COc1cccc(COC(=O)c2nnn(-c3ccc(Br)cc3)c2C)c1,-5,4,-9
COc1cc(C=C(C#N)S(=O)(=O)c2cc(Br)ccc2Br)ccc1O,-2,170*,.
CCCCCn1c(=O)c2c(nc3n2CCN3c2cc(C)cc(C)c2)n(C)c1=O,-2,140*,.
Cc1ccccc1-n1ncc(C(C)NC(=O)CSc2ncccn2)c1C (stereo not drawn),-7,6,.
CCOC(=O)C1CCCN(c2nc3nonc3nc2N2CCSCC2)C1 (stereo not drawn),-9,45*!,-3
CCOc1cc(/C=C2\SC(=S)N(NC(=O)c3ccccc3O)C2=O)ccc1O,-8,59*,8
O=C(NCCSCc1ccco1)c1ccc(-c2cc(-c3cccc(C(F)(F)F)c3)n[nH]2)cc1,0,3,2
Cn1ncc2c(N3CCCCC3)nc(N(CCO)Cc3ccccc3)nc21,-6,1,-8
O=C(CCn1c(=O)[nH]c2ccccc2c1=O)NCCc1ccccc1Cl,0,-8,.
COc1ccc(CN2C(=O)c3ccccc3C2=O)cc1F,-1,8,.
SMILES,hcGAS lum,NPYLR7 ag,mcGAS lum
CN1CCN(C(=O)/C=C/c2ccc(Cl)cc2Cl)CC1,-2,-3,-6
O=c1oc2c(O)c(O)cc3c(=O)oc4c(O)c(O)cc1c4c23,43*,-10,.
CCCN1C(=O)C(=Cc2c(NCCc3ccccc3)nc3c(C)cccn3c2=O)SC1=S,-3,1,0
O=C(N=Nc1c(O)[nH]c2ccc(Br)cc12)c1ccccc1Cl,1,72*,-3
CCCC(=O)NC(N)=Nc1nc(C)c2cc(C)ccc2n1,-7,-6,-2
O=C(C1CCN(C2CCCC2)CC1)N1CCc2c([nH]n(CCO)c2=O)C1,-10,.,-4
CCn1cc(C(=O)N[C@H](C(=O)NCCCN2CCCC2=O)C(C)C)c(=O)c2cc3c(cc21)OCO3,2,2,.
CSc1ccc(CNn2nnnc2N)cc1,1,-9,-2
CCCCCCCC(=O)N1CCN(C(=O)c2cc(-c3ccc(Cl)cc3)n(-c3ccccc3OC)c2C)CC1,-2,3,-3
O=C(O)C(Cc1ccccc1)N1C(=O)/C(=C/c2ccc([N+](=O)[O-])cc2)SC1=S (stereo not drawn),2,6,54*
CCOc1cc(C=C2N=C(c3ccc(Cl)cc3)OC2=O)ccc1OCC(=O)N(C)C,-8,18,-8
Fc1ccc(Cn2c(C3C4CCCCC43)n[nH]c2=S)cc1 (stereo not drawn),-11,-5,-2
N#CC1C(=N)Oc2cc(N)ccc2C1c1ccc(Cl)cc1Cl (stereo not drawn),-7,6,.
O=C(CCl)Nc1ccc([N+](=O)[O-])cc1Cl,-7,-1,60*
N#CC1C(=N)Oc2cc(O)ccc2C1c1ccc(Cl)cc1Cl (stereo not drawn),-5,96*,.
O=C(Nc1cc(Oc2ccc(F)cc2)cc([N+](=O)[O-])c1)c1cc2nc(-c3ccco3)cc(C(F)(F)F)n2n1,3,3,0
Cc1cc(N(C)C)ccc1NC(=O)Cc1noc2ccccc12,7,-1,1
O=C1NC2(CCC(c3ccccc3)CC2)Nc2c1cnn2-c1ccc(F)cc1 (stereo not drawn),-6,0,.
N#CC(C#N)=C1C=C2C=C(N3CCN(Cc4ccccc4)CC3)CCC2CC1 (stereo not drawn),-5,47*,.
Cc1cc(NC(=O)CCl)ccc1N1CCCC1,0,5,1
O=C1NC(=S)SC1=Cc1ccc(Cl)cc1,11,-9,55*
S=c1oc(-c2sc3ccccc3c2Cl)nn1CN1CCOCC1,43*,2,24
CCOC(=O)C1CCCN(CC(=O)N2N=C(c3ccccc3Cl)CC2c2ccc(Cl)cc2)C1 (stereo not drawn),2,42*,0
COc1ccccc1-n1c(CSCC(=O)Nc2ccc3ccccc3c2)nc2ccccc2c1=O,-1,-2,-2
COc1ccc(Nc2nnc(-c3cc4cc(Cl)ccc4oc3=O)s2)c(OC)c1,-4,-10,-4
SMILES,hcGAS lum,NPYLR7 ag,mcGAS lum
CCCCN(C)c1ccc(NC(=O)N2CCN(CC(N)=O)CC2)cc1,5,3,.
COC(=O)C(C)Sc1nc2sc3c(c2c(=O)n1Cc1ccccc1)CCC3 (stereo not drawn),10,-6,.
COc1cc(C(=O)O)c(N)cc1OC(F)F,4,-5,.
CC1(C)CNC(=O)CN(S(=O)(=O)c2ccc(F)cc2)C1,5,13,-6
O=C(NCc1nnnn1-c1ccccc1)C1c2ccccc2Oc2ccccc21,-6,1,-8
CCN(CC)C1=CC2=CC(=C(C#N)C#N)CCC2CC1 (stereo not drawn),0,615*,-2
NC(=O)N/N=c1\oc2ccccc2cc1-c1nc2ccccc2[nH]1,-5,-2,48*
Cc1cccc(-c2[nH]ncc2C(=O)NC2CCCc3c2cnn3-c2ccccn2)c1 (stereo not drawn),-8,11,-9
Cc1ccc2c(n1)[nH]n1c(=O)cc(C)nc21,43*,7,.
COc1ccc(C2C(C(N)=O)=C(C)Nc3ncnn32)cc1 (stereo not drawn),-9,-1,-5
NC(=O)c1c(SCC(=O)c2ccc(F)cc2)sc2c(O)cc(=O)[nH]c12,0,1,-1
N#Cc1cccc(S(=O)(=O)NC(=O)c2csc(-c3ccco3)n2)c1,-8,2,.
CN(Cc1cccc(Cl)c1)C(=O)Cn1c(=O)[nH]c(=O)c2ccccc21,-19,4,.
C=CCC(O)(CC=C)c1ccc(CN(Cc2ccc(OC)cc2)C2CC2)o1,-1,-5,0
